Neddylation inh = cullin neddylation inhibition. TR-FRET cullin neddylation, biochemical. inhibition, % at 25 µM. 360,000 compounds, 0.58% hits; in the data active means inhibition above about 36%
Rpn11 inh = inhibitors of human proteasome Rpn11; O00487; human 26S proteasome, Ub4-pepOG fluorescence polarization; 20S core pre-blocked with epoxomicin; calls only at 20 µM; 360,000 compounds, 0.59% hits;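 active means inhibition at 20 µM, scaled to each plate's controls, above about 33%, limit read from the data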
PKA-R1A activ = activators of PKA-R1A complex | P00514+P68181 | activation, % at 11.4 µM | 340,000 compounds, 0.083% hits | PKA-R1A dissociation, Cy5-IP20 fluorescence polarization; scaled: DMSO 0%, 113 µM cGMP 100%;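 active means percent activation above the mean of all tested compounds plus 3 SD, cut at about 19% in these data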;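 further: higher means more PKAc released from R1A so a rise in polarization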
PKA-R2B act = PKA-R2B complex activation; P22694+P31323; PKA-R2B holoenzyme dissociation, Cy5-IP20 fluorescence polarization; R2B truncated from residue 108, S112A mutant; 0% DMSO only, 100% 113 µM cGMP; activation, % at 11.4 µM; 340,000 compounds, 0.079% hits; AID 504700;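 active means activation above a cutoff set at the mean over all compounds plus 3 SD, cut at about 18% in these data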;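 further: higher means more holoenzyme dissociation and a rise in polarization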
Rpn11 inh conf = Rpn11 inhibition confirmation, single concentration; shares compounds with Rpn11 inh; purified human 26S proteasome, Ub4-pepOG fluorescence polarization; proteasome pretreated with epoxomicin; inhibition, % at 20 µM; 1,900 compounds, 29% hits; AID 602318
MMP-2 inh = MMP-2 (human) inhibition counter-screen | shares compounds with Rpn11 inh | recombinant MMP-2, FRET peptide cleavage fluorescence | inhibition, % at 20 µM | 1,900 compounds, 4% hits;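 further: human MMP-2 activated beforehand with APMA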
Target sequence (P08253 whole entry, looked up): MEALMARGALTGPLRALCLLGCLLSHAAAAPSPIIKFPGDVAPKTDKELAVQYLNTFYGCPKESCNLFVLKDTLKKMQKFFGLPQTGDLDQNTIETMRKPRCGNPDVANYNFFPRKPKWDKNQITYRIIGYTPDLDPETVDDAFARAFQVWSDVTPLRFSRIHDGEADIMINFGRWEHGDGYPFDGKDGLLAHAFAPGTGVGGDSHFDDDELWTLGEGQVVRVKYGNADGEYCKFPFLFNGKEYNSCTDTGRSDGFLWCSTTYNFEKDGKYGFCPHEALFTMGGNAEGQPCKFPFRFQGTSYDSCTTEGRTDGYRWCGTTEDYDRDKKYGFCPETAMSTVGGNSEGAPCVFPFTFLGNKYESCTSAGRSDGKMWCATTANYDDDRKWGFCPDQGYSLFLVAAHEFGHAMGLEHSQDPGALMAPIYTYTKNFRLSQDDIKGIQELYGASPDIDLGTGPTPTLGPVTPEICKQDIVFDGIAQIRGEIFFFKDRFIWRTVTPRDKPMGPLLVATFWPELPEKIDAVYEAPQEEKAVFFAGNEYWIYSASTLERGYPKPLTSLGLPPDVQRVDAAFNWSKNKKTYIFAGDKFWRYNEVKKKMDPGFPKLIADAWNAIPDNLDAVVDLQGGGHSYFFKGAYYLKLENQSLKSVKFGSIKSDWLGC
Thrombin FP = blocks bovine thrombin, flagging nonselective RPN11 hits; bovine thrombin cleavage of Ub4-pepOG, fluorescence polarization; 1,900 compounds, 13% hits; inhibition, % at 20 µM; shares compounds with Rpn11 inh; AID 602333;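 active means mean inhibition at least 40% at 20 µM, or signal 3 deviations below plate average, so some actives read negative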;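 further: plate controls were thrombin with DMSO for no effect and buffer wells lacking thrombin for full effect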
The depositor's hits bear a star; i = inactive; . = no result given; + = active, no number. In the library only some 1.3% were active in any assay of this set; here they are far more common. Unless noted, no stated cut-off is given here; in the data, active means inhibition above about 40%; inactive means the rest.

SMILES	Neddylation inh	Rpn11 inh	PKA-R1A activ	PKA-R2B act	Rpn11 inh conf	MMP-2 inh	Thrombin FP
Cc1onc(-c2ccccc2)c1C(=O)Nc1nc2c(s1)C(=O)CC(C)(C)C2	-21	+	-12	-8	2	-2	-16
O=C(Nc1ccc(F)cc1)c1ccccc1NS(=O)(=O)N1CCCC1	28	i	-6	-4	.	.	.
COC(=O)[C@@]12C[C@@H](CC(=O)N3CCN(C(=O)c4ccco4)CC3)C(=O)N(CCc3ccc(OC)c(OC)c3)C1=CCC(C)(C)C2	-4	.	.	.	.	.	.
O=c1cc(-c2ccc(O)cc2)oc2c1ccc1ccccc12	.	+	-17	-8	64*	-26	-13
COc1ccc(Nc2nc3ccc(C)cc3cc2C#N)c(OC)c1	-34	+	2	-4	-12	-15	-13
COc1ccc2[nH]c(=O)c(CN(C(=O)c3cccnc3)c3ccccc3)cc2c1	24	i	-1	4	.	.	.
CCCCc1nc2sc3c(=O)n(N)cnc3c2c2c1CCC2	-17	i	1	0	.	.	.
COc1ccc(/C=C2\Sc3ccc(C(=O)NCCN4CCCCCC4)cc3N(C)C2=O)cc1	-2	+	0	-3	40	-82	31
COc1cc(/C=C(\C#N)c2nc(-c3cc4ccccc4oc3=O)cs2)ccc1O	0	+	-1	1	19	36	-40
N#Cc1c(C(F)(F)F)cc(-c2ccc(Cl)c(Cl)c2)nc1SCCN1CCOCC1	-164	+	-5	-3	17	-17	38
CCOc1cc(/C=C2\SC(=S)N(C(C(=O)O)c3ccccc3)C2=O)ccc1O (stereo not drawn)	-23	+	2	-2	63*	13	72*
Cc1cc(C)c(C#N)c(SCCN2CCCCC2)n1	-20	i	-12	4	.	.	.
CCOc1ccccc1N1CC(C(=O)Nc2cc(S(C)(=O)=O)ccc2Cl)CC1=O (stereo not drawn)	8	i	5	-10	.	.	.
ClCC1NCC(c2ccccc2Cl)c2c1[nH]c1ccccc21 (stereo not drawn)	15	+	-3	-5	33	38	18
Cc1ccc(-c2nn(-c3cccc(F)c3)cc2CNCc2cccnc2)o1	13	+	-1	-3	24	-13	21
CCN(CC)CCCN=Cc1c(O)n(-c2c(C)cccc2C)c(=O)c2ccccc12	-9	i	.	.	.	.	.
O=C(c1ccco1)N1CCCC(N2CCN(c3ccccc3F)CC2)C1 (stereo not drawn)	1	i	-1	11	.	.	.
CCOc1cc(C(c2c(C)[nH][nH]c2=O)c2c(C)[nH][nH]c2=O)ccc1OS(=O)(=O)c1ccc(C)cc1	4	+	-12	0	20	16	-13
COc1ccc(CCNC(=O)CSc2nn(-c3ccccc3)c(=S)s2)cc1	0	i	2	-1	.	.	.
Cc1ccc(NC(=O)COC(=O)c2nn(C)c(=O)c3ccccc23)cc1F	-19	i	4	-1	.	.	.
O=C(NC1CCCCC1)C(CCc1ccccc1)N1CCc2ccccc2C1 (stereo not drawn)	-4	i	.	.	.	.	.
O=C(O)c1cccc2[nH]c(C(F)(F)F)nc12	8	i	-3	0	.	.	.
CC1CCCC(NS(=O)(=O)c2cc3c(cc2Cl)NC(=O)CO3)C1C (stereo not drawn)	-25	i	5	11	.	.	.
CC1Nc2ncnc(N3CCc4ccccc4C3)c2N(Cc2ccc(Cl)cc2)C1=O (stereo not drawn)	-2	+	11	0	31	4	15
N=C1/C(=C\c2ccc(-c3cccc(C(=O)O)c3)o2)C(=O)N=C2SC=C(c3ccccc3)N12	-16	+	3	-4	149*	27	51*
SMILES	Neddylation inh	Rpn11 inh	PKA-R1A activ	PKA-R2B act	Rpn11 inh conf	MMP-2 inh	Thrombin FP
CCc1ccccc1NC(=O)C1CCN(S(C)(=O)=O)CC1	-8	i	.	.	.	.	.
COCCNC(=O)c1c(N)n(-c2ccccc2)c2nc3ccccc3nc12	.	i	9	17	.	.	.
CCOc1ncccc1C(=O)NCC(c1ccco1)N1CCCCC1 (stereo not drawn)	2	i	3	2	.	.	.
CCCCCCCCCCCCCCC(O)C[N+](C)(CCO)CCO (stereo not drawn)	3	+	-3	1	42*	-21	-27
Nc1nonc1-c1nc2ccccc2n1CC(=O)N/N=C/c1ccc(-c2cccc(C(=O)O)c2)o1	11	i	-8	7	.	.	.
CCOC(=O)N1CCN(CC(=O)Nc2nc3ccccc3s2)CC1	8	i	1	6	.	.	.
Cc1cc(C)n(-c2ccccc2C#N)n1	34	i	4	-2	.	.	.
Cc1ccccc1-n1c(C)cc(/C=C2/C(=N)N3C(c4ccccc4)=CSC3=NC2=O)c1C	.	+	-2	-2	27	23	29
Cc1ccc2oc(=O)c3cc(C(=O)NCCN4CCN(C)CC4)sc3c2c1	3	i	-8	-5	.	.	.
C=CCOC(=O)c1cc(-c2ccc(/C=C3\C(=O)NC(=O)C(C#N)=C3C)o2)ccc1Cl	-4	+	5	7	37	14	31
CCOC(=O)Nc1ccc(C(=O)/C=C/c2ccccc2)cc1	-7	i	-7	4	.	.	.
CCOC(=O)N1CCN(C(=O)c2nc3ccccc3s2)CC1	5	+	2	12	-10	-12	-6
COc1cccc(/C=N/NC(=O)c2cc3cc([N+](=O)[O-])ccc3s2)c1O	-3	+	-6	2	34	-23	-19
O=C(O)CSc1ncnc2nc[nH]c12	-1	+	5	0	5	-26	-1
Cc1cc(C)cc(NC(=O)Cn2nnc(C(=O)NCc3ccc4c(c3)OCO4)c2N)c1	-1	+	-1	2	101*	14	-9
CCN(CC)C(=O)C1CCN(S(=O)(=O)c2ccc(-n3cnnn3)cc2)CC1	6	i	-8	-1	.	.	.
CC(=O)C1=C(C)NC(SCC(=O)c2ccc(Cl)cc2Cl)=C(C#N)C1c1ccco1 (stereo not drawn)	27	+	-14	-9	13	-10	15
Oc1cc(Br)ccc1C=Nc1ccc(N2CCCCC2)cc1	-5	+	-10	4	25	-26	9
COC(=O)c1sc2nc(CN3CCN(c4cccc(C(F)(F)F)c4)CC3)[nH]c(=O)c2c1C	18	+	-6	5	13	-17	18
Cc1ccccc1C(=O)/C=C1/SCC(=O)N1C	5	+	-3	12	49*	0	35

Source: PubChem BioAssay (several laboratories)
